Experimental findings from PubChem BioAssay (EPA / NIEHS) are described below.

Test [1] is described as follows: BSK_LPS_SRB: Viability Assessment in the BioMAP Diversity Plus: LPS Assay (AID 2283079).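 Further: total protein by sulforhodamine B absorbance as a cytotoxicity measure; measured one day after compound addition.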 The following applies: primary human HUVEC with PBMC. In outline: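 HUVEC + PBMC co-culture, LPS-stimulated; compound 24 h. 10% TCA fix, 0.1% SRB stain, A560. Bidirectional fit vs DMSO.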
Read-out in test [2]: Interleukin-1 alpha (IL1a), IL1A (gene 3552)
In words: BSK_LPS_IL1a: BioMAP Diversity Plus: LPS Assay for Interleukin-1 alpha (IL1a) Biomarker Activity (AID 2283080). The conditions noted are these: primary human HUVEC with PBMC; actives raise or lower the signal. The essentials: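 HUVEC/PBMC co-culture, LPS system; 24 h after dosing; IL-1a by ELISA; gain or loss of signal fitted bidirectionally vs DMSO baseline.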

Read-out in test [3]: Monocyte Chemoattractant Protein-1 (MCP1), CCL2 (gene 6347)
Description: BSK_LPS_MCP1: BioMAP Diversity Plus: LPS Assay for Monocyte Chemoattractant Protein-1 (MCP1) Biomarker Activity (AID 2283081). The conditions noted are these: primary human HUVEC with PBMC; actives raise or lower the signal. In outline:
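ELISA read-out of MCP-1 after 24 h chemical dosing of a human umbilical vein endothelial cell/peripheral blood mononuclear cell co-culture stimulated with LPS. Gain or loss of signal fitted relative to DMSO controls.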

Test [4] is described as follows: BSK_LPS_PGE2: BioMAP Diversity Plus: LPS Assay for Prostaglandin E2 (PGE2) Biomarker Activity (AID 2283082).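 On AC50: secreted prostaglandin E2 measured by ELISA in LPS-stimulated co-culture.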 The following applies: primary human HUVEC with PBMC; actives raise or lower the signal. In outline:
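ELISA read-out of PGE2 from human umbilical vein endothelial cells co-cultured with peripheral blood mononuclear cells under LPS, 24 h post-dose. Gain or loss of signal scored relative to DMSO baseline.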

Read-out in test [5]: Macrophage colony-stimulating factor (MCSF), CSF1 (gene 1435)
Description: BSK_LPS_MCSF: BioMAP Diversity Plus: LPS Assay for Macrophage colony-stimulating factor (MCSF) Biomarker Activity (AID 2283083). The following applies: primary human HUVEC with PBMC; actives raise or lower the signal. The essentials:
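HUVEC + PBMC co-culture (human primary), 24 h post-dose; M-CSF by ELISA; gain/loss of signal fitted bidirectionally vs DMSO baseline.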

Read-out in test [6]: Tissue Factor, F3 (gene 2152)
Description: BSK_LPS_TissueFactor: BioMAP Diversity Plus: LPS Assay for Tissue Factor Biomarker Activity (AID 2283084). The conditions noted are these: primary human HUVEC with PBMC; actives raise or lower the signal. In outline: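 HUVEC/PBMC co-culture, LPS-activated; CD142 ELISA read 24 h post-dose; bidirectional curve fit vs DMSO negative control.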

Read-out in test [7]: Tumor necrosis factor (Homo sapiens) (UniProt P01375)
In words: BSK_LPS_TNFa: BioMAP Diversity Plus: LPS Assay for Tumour Necrosis Factor alpha (TNFa) Biomarker Activity (AID 2283085). The following applies: primary human HUVEC with PBMC; actives raise or lower the signal. The essentials:
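HUVEC/PBMC co-culture, LPS-stimulated; 24 h post-dose; TNFa by ELISA; gain or loss of signal fitted bidirectionally vs DMSO baseline.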

Read-out in test [8]: Vascular cell adhesion molecule 1 (VCAM1), VCAM1 (gene 7412)
In words: BSK_LPS_VCAM1: BioMAP Diversity Plus: LPS Assay for Vascular cell adhesion molecule 1 (VCAM1) Biomarker Activity (AID 2283086). The following applies: primary human HUVEC with PBMC; actives raise or lower the signal. The essentials: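 ELISA read-out of VCAM-1 at 24 h post-dosing in an LPS-driven HUVEC/PBMC primary human co-culture; gain or loss of signal fitted bidirectionally against DMSO baseline. Cytotoxicity tracked in parallel cultures by SRB total-protein staining.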

Read-out in the next test: CD38, CD38 (gene 952)
In words: BSK_SAg_CD38: BioMAP Diversity Plus: SAg Assay for CD38 Biomarker Activity (AID 2283087). The following applies: primary human HUVEC with PBMC; actives raise or lower the signal. The essentials: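 Measures CD38 on a human endothelial/PBMC co-culture driven by SEB and TSST-1, 24 h after compound exposure, using ELISA with fluorescence detection; DMSO defines baseline for bidirectional curve fitting.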

Read-out in a further test: CD40, CD40 (gene 958)
Description: BSK_SAg_CD40: BioMAP Diversity Plus: SAg Assay for CD40 Biomarker Activity (AID 2283088). The following applies: primary human HUVEC with PBMC; actives raise or lower the signal. In outline:
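HUVEC/PBMC co-culture, 24 h post-dose; CD40 by ELISA, fluorescence intensity; bidirectional fit vs DMSO negative control.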

Read-out in test [9]: Monocyte Chemoattractant Protein-1 (MCP1), CCL2 (gene 6347)
Description: BSK_SAg_MCP1: BioMAP Diversity Plus: SAg Assay for Monocyte Chemoattractant Protein-1 (MCP1) Biomarker Activity (AID 2283090). The conditions noted are these: primary human HUVEC with PBMC; actives raise or lower the signal. In outline: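 Values derive from bidirectional fitting of ELISA-measured MCP1 against DMSO controls. Readings were taken 24 h after dosing human vascular endothelial cells co-cultured with peripheral blood mononuclear cells under superantigen stimulation.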

Read-out in test [10]: E-selectin (Homo sapiens) (UniProt P16581)
Description: BSK_SAg_Eselectin: BioMAP Diversity Plus: SAg Assay for Eselectin Biomarker Activity (AID 2283091). The conditions noted are these: primary human HUVEC with PBMC; actives raise or lower the signal. In outline: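 E-selectin ELISA readout at 24 h post-dosing in human umbilical vein endothelial cell/PBMC co-culture; gain or loss of signal fitted relative to DMSO baseline.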

Read-out in test [11]: Monokine induced gamma interferon (MIG), CXCL9 (gene 4283)
Description: BSK_SAg_MIG: BioMAP Diversity Plus: SAg Assay for Monokine induced gamma interferon (MIG) Biomarker Activity (AID 2283092). The conditions noted are these: primary human HUVEC with PBMC; actives raise or lower the signal. The essentials: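 HUVEC plus human PBMC co-culture, chemicals dosed and MIG (CXCL9) quantified by ELISA at 24 h. Bidirectional curve fitting against DMSO as negative control and baseline, so both gain and loss of signal count as activity.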

Test [12] is described as follows: BSK_SAg_PBMCCytotoxicity: PBMC Cytotoxicity Assessment in the BioMAP Diversity Plus: SAg Assay (AID 2283093).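 Further: fitted both ways against DMSO so a hit may be loss or gain of signal.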 The following applies: primary human HUVEC with PBMC. The essentials:
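PBMC viability by Alamar Blue reduction, fluorescence read at 546/580 nm after 6 h dye exposure. Cells were dosed 1 h before SEB plus TSST-1 activation (20 ng/mL final each), then held 90 h; endothelial/PBMC human co-culture.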

Read-out in test [13]: Interleukin-8 (IL8), CXCL8 (gene 3576)
Description: BSK_SAg_IL8: BioMAP Diversity Plus: SAg Assay for Interleukin-8 (IL8) Biomarker Activity (AID 2283094). The following applies: primary human HUVEC with PBMC; actives raise or lower the signal. The essentials: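 HUVEC/PBMC co-culture, 24 h post-dose; IL-8 by ELISA. Gain or loss of signal fitted bidirectionally vs DMSO baseline.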

A short description of test [14]: BSK_SAg_Proliferation: Cell Proliferation Assessment in the BioMAP Diversity Plus: SAg Assay (AID 2283095).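 Further: relative cell number as total protein by SRB absorbance in sub-confluent culture.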 The conditions noted are these: primary human HUVEC with PBMC. In outline: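 HUVEC/PBMC co-culture, 96-well. TCA-fixed (10%), 0.1% SRB stain, A560 at 96 h. Protein content used as viability readout; bidirectional fitting vs DMSO control.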
Test [15] can be described thus: BSK_SAg_SRB: Viability Assessment in the BioMAP Diversity Plus: SAg Assay (AID 2283096).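 Further: cells read one day after compound addition; hits may be either gain or loss of signal compared with DMSO.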 The conditions noted are these: primary human HUVEC with PBMC. In outline: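 Compounds were added to a human vascular co-culture of umbilical vein endothelium and PBMC. After 24 h, parallel cultures were fixed with 10% TCA, stained with 0.1% sulforhodamine B and read at 560 nm. Gain or loss of signal was fitted relative to DMSO.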

Read-out in a further test: CD69, CD69 (gene 969)
Description: BSK_SAg_CD69: BioMAP Diversity Plus: SAg Assay for CD69 Biomarker Activity (AID 2283089).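 On AC50: cell surface CD69 protein quantified by ELISA with fluorescence detection.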 The conditions noted are these: primary human HUVEC with PBMC; actives raise or lower the signal. In outline: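 HUVEC co-cultured with PBMC were dosed with chemical, and CD69 was measured by ELISA with fluorescence read-out 24 h later. Bidirectional curve fitting used DMSO as negative control and activity baseline.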

The target of test [16] is human CYP2A6, CYP2A6 (gene 1548) (UniProt P11509). Description: NVS_ADME_hCYP2A6: NovaScreen (NVS) CYP450-related Enzyme Activity (ADME) Assay for human CYP2A6 (AID 2283099; active means hit-call score of the fitted dose curve at least 0.9, where 1 is the maximum). In outline:
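Insect-cell-expressed human CYP2A6 enzyme activity measured by fluorescence intensity 0.5 hour post-dosing. Compounds screened at 10 uM in duplicate, then hits tested singly in concentration series (max 20 uM); acetonitrile baseline.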

Structures are written as SMILES. Results filed as inconclusive are left out. Calls of active or inactive are those of the source. How the source made its calls, unless noted: active means hit-call score of the fitted dose curve at least 0.9, where 1 is the maximum; inactive means score below 0.9.

E-selectin (Homo sapiens), sequence (P16581 whole entry, looked up): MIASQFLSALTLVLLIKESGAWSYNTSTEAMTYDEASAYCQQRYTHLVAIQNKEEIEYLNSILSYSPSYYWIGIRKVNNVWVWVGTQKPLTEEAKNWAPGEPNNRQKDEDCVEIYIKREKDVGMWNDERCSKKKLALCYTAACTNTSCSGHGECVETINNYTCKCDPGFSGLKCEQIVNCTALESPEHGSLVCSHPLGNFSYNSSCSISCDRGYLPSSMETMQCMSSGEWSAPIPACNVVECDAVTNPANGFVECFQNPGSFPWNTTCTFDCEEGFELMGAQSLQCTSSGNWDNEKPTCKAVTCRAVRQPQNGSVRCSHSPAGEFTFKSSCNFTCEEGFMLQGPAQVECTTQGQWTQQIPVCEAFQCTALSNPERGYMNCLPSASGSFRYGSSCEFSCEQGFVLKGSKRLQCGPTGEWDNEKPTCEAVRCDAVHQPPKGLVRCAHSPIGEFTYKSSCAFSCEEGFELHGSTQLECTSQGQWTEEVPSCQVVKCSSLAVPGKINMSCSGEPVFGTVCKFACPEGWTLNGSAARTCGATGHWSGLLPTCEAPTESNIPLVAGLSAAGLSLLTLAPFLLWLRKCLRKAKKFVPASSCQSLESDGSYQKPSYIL
Tumor necrosis factor (Homo sapiens), sequence (P01375 whole entry, looked up): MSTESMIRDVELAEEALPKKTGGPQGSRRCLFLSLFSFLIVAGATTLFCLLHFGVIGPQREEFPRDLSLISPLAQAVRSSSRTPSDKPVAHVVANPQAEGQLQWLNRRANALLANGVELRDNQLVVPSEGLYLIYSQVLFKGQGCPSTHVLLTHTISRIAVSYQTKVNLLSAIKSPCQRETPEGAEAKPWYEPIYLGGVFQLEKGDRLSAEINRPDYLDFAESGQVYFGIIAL
human CYP2A6, CYP2A6 (gene 1548), sequence (P11509 whole entry, looked up): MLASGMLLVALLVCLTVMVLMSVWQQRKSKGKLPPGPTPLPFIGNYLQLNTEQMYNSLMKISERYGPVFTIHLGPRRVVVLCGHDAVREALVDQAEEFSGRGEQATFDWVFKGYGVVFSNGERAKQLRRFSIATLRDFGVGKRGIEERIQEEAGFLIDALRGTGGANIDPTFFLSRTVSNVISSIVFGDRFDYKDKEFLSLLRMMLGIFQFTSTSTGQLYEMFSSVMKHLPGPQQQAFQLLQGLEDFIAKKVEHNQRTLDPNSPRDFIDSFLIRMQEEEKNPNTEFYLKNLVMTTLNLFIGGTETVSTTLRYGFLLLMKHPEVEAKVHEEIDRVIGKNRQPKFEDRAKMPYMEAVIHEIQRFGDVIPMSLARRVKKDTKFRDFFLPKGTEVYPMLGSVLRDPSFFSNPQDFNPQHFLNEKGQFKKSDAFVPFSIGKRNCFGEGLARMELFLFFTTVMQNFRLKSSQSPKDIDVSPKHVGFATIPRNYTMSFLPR

Turning to `CCC(O)=C1C(=O)CC(C(=O)O)CC1=O` (stereo not drawn), the outcome in test [1], in test [2], in [3], in test [4], in test [5] and in test [6] was inactive. Moreover, the outcome in test [7] is “inactive”; in test [8], “inactive”; with CD38, CD38 (gene 952), “inactive”; in the test with CD40, CD40 (gene 958), “inactive”; in test [9], “inactive”; in [10] it was “inactive”. Further, the result in test [11], in test [12], in test [13], in [14] and in test [15] was inactive.
As for `O=C(O)C1(C(=O)Nc2ccc(Cl)cc2Cl)CC1`, the result in [1], in [2], in [3], in test [5], in test [6] and in [7] was inactive. Moreover, the outcome was “inactive” in [8]; “inactive” with CD40, CD40 (gene 958); “inactive” in test [9]; “inactive” in test [10]; “inactive” in [11]; “inactive” in test [12]. Besides, the outcome in [13] and in test [15] was inactive. Further, the AC50 was 7.72 µM (active) in test [4]; 5.3 µM (active) with CD38, CD38 (gene 952); 9.21 µM (active) with CD69, CD69 (gene 969); 12.3 µM (active) in test [14].
Regarding `O=C(O)c1ccccc1`, the result in [1], in [2], in test [3], in test [4], in [5] and in test [6] was inactive. For the same compound, the outcome in test [7] is “inactive”; in test [8] it was “inactive”; with CD38, CD38 (gene 952) it was “inactive”; in the test with CD40, CD40 (gene 958), “inactive”; in the test with CD69, CD69 (gene 969) it was “inactive”; in [9], “inactive”. The outcome in test [10], in test [11], in test [12], in [13], in test [14] and in test [15] was inactive. The result in test [16] was inactive.
On to `COC(=O)c1ccc(I)cc1S(=O)(=O)NC(=O)Nc1nc(C)nc(OC)n1`, for which the result in [1], in [2], in [3], in test [4], in [5] and in test [6] was inactive. Also, the outcome is “inactive” in test [7]; “inactive” in [8]; “inactive” with CD38, CD38 (gene 952); “inactive” with CD40, CD40 (gene 958); “inactive” in [9]; “inactive” in test [10]. Besides, the result in test [11], in [12], in test [13], in test [14] and in [15] was inactive.
Regarding `COC(=O)c1c(Cl)nn(C)c1S(=O)(=O)NC(=O)Nc1nc(OC)cc(OC)n1`, the outcome in [1], in test [2], in test [3], in [4], in [5] and in [6] was inactive. Besides, the outcome in test [7] was “inactive”; in test [8], “inactive”; in the test with CD38, CD38 (gene 952) it was “inactive”; with CD40, CD40 (gene 958) it was “inactive”; in [9], “inactive”; in [10] it was “inactive”. For the same compound, the outcome in [11], in test [12], in test [13], in test [14] and in [15] was inactive.
